SMILES strings stand for the structures. Entries with a potency or affinity are not part of this list. Results filed as inconclusive are left out. Calls of active or inactive are those of the source.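 Rule for the calls: active = cytotoxic in every repeat run, with fitted half-maximal concentration at most twice the top tested dose; inconclusive = runs disagree, or flat partial drop, or poor curve fit; inactive = inactive in every run.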

This assay is described as follows: embryonic kidney cell viability loss – CellTiter-Glo luminescence, dry powder, set 20, cytotoxicity control, dose response (AID 1117293). To be noted: HEK293T viability, CellTiter-Glo ATP luminescence, 72 h; series mostly up to 26 µM.
As for `CC(=O)N1CCN(C(=O)C2(NC(=O)Nc3ccccc3C(F)(F)F)CCCCC2)CC1`, the call was inactive.
As to `Cn1cnc(S(=O)(=O)Nc2cc(C(F)(F)F)ccc2N2CCCCC2)c1`, the call was inactive.
For `COc1ccc(C(=O)O)cc1S(=O)(=O)Nc1cc(C(F)(F)F)ccc1N1CCN(C(C)=O)CC1` the value was “inactive”; for `COc1ccc(C(=O)Nc2cc(C)ccc2N2CCCCC2)cc1S(=O)(=O)O`, “inactive”; for `CC(=O)N1CCN(C(=O)C2(NC(=O)Nc3ccc(C(F)(F)F)cc3)CCCCC2)CC1`, “inactive”.
The value for `COc1ccc(C(=O)O)cc1S(=O)(=O)Nc1cc(C(F)(F)F)ccc1N(C)C` was “inactive”; that for `CC(=O)N1CCN(C(=O)C2(NC(=O)NCCc3ccccc3)CCCCC2)CC1` was “inactive”.
On to `O=S(=O)(Nc1cc(C(F)(F)F)ccc1N1CCCCC1)c1ccc(Cl)cc1`, for which the outcome was inactive.
For `Cc1ccccc1S(=O)(=O)Nc1cc(C(F)(F)F)ccc1N1CCCCC1` the value was “inactive”; for `O=[N+]([O-])c1ccc(S(=O)(=O)Nc2cc(C(F)(F)F)ccc2N2CCCCC2)c([N+](=O)[O-])c1`, “inactive”; for `O=S(=O)(Nc1cc(C(F)(F)F)ccc1N1CCCCC1)c1ccc(Br)cc1`, “inactive”.
As to `CC(=O)N1CCN(C(=O)C2(NC(=O)Nc3cccc(F)c3)CCCCC2)CC1`, the compound was classed as inactive.
The value for `CC(=O)N1CCN(C(=O)C2(NC(=O)Nc3ccc(F)cc3)CCCCC2)CC1` was “inactive”; that for `NC(=NCCc1c[nH]c2ccccc12)NS(=O)(=O)c1cc(F)ccc1F` was “inactive”.
With `COc1ccc(C(=O)Nc2cccc(C(F)(F)F)c2)cc1S(=O)(=O)O`, the call was inactive.
For the compound `O=S(=O)(Nc1cc(C(F)(F)F)ccc1N1CCCCC1)c1ccc(F)cc1`, the result was inactive.
For `COc1ccc(C(=O)Nc2cc(C(F)(F)F)ccc2N2CCCCC2)cc1S(=O)(=O)O` the value was “inactive”; for `CC(=O)N1CCN(C(=O)C2CCCN2C(=O)Nc2ccc(C)cc2)CC1` (centres undefined), “inactive”; for `COc1ccc(C(=O)O)cc1S(=O)(=O)Nc1cc(C(F)(F)F)ccc1N1CCCCC1`, “inactive”.
As to `O=S(=O)(Nc1cc(C(F)(F)F)ccc1N1CCCCC1)c1ccccc1`, the compound was classed as inactive.
Regarding `COc1cccc(NC(=O)NC2(C(=O)N3CCN(C(C)=O)CC3)CCCCC2)c1`, the outcome was inactive.
The value for `CC(=O)N1CCN(C(=O)CNC(=O)Nc2ccc(C)cc2)CC1` was “inactive”; that for `O=S(=O)(O)c1ccc(N2N=C(c3ccccc3)CC2c2ccccc2)cc1` (centres undefined) was “inactive”; that for `COc1ccc(C(=O)Nc2cc(F)ccc2N2CCCCC2)cc1S(=O)(=O)O` was “inactive”.

Source of the values: PubChem BioAssay AID1117293 (Broad Institute, 2014).
